The record followed here is PubChem BioAssay.

Test [1] can be described thus: HepG2 liver cancer cell viability effects, profiling panel, resazurin fluorescence, 24 h, PK04 Diversity Set (AID 1172). Further: test concentration not given here. The note with it: higher = more signal. A general note: Alamar Blue is a resazurin reagent that responds to reducing activity.
A short description of test [2]: basal S. cerevisiae growth modulation, no modifier, primary screen, OD600, strain BY4716, 24 h, basal condition (AID 1173). The note with it: OD600, 24 h, higher = more signal, called active from +8 up or from −8 down.
Test [3] is described as follows: MM1S myeloma cell viability, profiling panel, resazurin fluorescence, basal, 24 h, PK04 Diversity Set (AID 1174).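 Further: MM1S multiple myeloma cell line; test concentration not given here.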 The note with it: higher = more signal, called active from +8 up or from −8 down.
The target in test [4] is Dihydroorotate dehydrogenase (quinone), mitochondrial (Plasmodium falciparum (isolate 3D7)) (UniProt Q08210). Kind of test: PfDHODH enzyme inhibitors, primary screen, biochemical, C-terminal His tag, absorbance 600 nm (AID 1175).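 Further: recombinant parasite enzyme with a five histidine tag at its C terminus; test concentration not given here.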 The note with it: DCIP absorbance 600 nm, higher = more signal, called active from +8 up or from −8 down.
Chain of Dihydroorotate dehydrogenase (quinone), mitochondrial (Plasmodium falciparum (isolate 3D7)) (Q08210 whole entry, looked up): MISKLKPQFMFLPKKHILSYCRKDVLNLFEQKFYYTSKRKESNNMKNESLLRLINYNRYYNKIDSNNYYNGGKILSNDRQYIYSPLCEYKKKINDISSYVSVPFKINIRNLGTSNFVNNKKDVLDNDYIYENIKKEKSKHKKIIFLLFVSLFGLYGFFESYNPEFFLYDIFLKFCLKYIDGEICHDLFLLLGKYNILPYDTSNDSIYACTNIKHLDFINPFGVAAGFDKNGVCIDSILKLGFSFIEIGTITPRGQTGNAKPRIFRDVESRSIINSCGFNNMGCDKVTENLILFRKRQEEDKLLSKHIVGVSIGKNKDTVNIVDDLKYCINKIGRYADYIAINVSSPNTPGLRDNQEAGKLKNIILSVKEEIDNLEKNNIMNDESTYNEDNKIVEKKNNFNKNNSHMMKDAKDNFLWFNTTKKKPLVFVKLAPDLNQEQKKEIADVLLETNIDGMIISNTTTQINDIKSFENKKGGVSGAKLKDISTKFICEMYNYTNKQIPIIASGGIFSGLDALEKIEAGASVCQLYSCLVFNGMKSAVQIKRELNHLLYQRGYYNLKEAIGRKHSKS
A short description of test [5]: P. aeruginosa biofilm formation inhibitors, primary screen, strain PAO1, LB-PBS medium, absorbance 600 nm (AID 1176). Further: test concentration not given here. The note with it: P. aeruginosa PAO1 growth/biofilm, A600, 12 h; higher = more signal.
Test [6] in a line: S. cerevisiae RM11-1a growth modifiers, primary screen, strain RM11-1a, OD600, basal, 24 h (AID 1177).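 Further: cultures grown under basal conditions with no added stressor; test concentration not given here.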 The note with it: OD600, 24 h, higher = more signal, called active from +8 up or from −8 down.
Test [7] can be described thus: E. coli acrAB mutant growth effects, primary screen, E. coli filamentation inducers, strain DRC39, OD650, 24 h (AID 1178).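 Further: growth measured as culture turbidity by optical density at 650 nm; test concentration not given here.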 The note with it: higher = more signal, called active from +8 up or from −8 down.
Test [8] in a line: E. coli acrAB mutant growth effects, primary screen, E. coli filamentation inducers, strain DRC39, OD650, 48 h (AID 1179).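 Further: screen aims at cell division blockers that make cells filament.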 Conditions: E. coli DRC39 delta-acrAB growth, higher = more signal, called active from +8 up or from −8 down.
Test [9] can be described thus: RPMI8226 myeloma cell viability, profiling panel, resazurin fluorescence, basal, 24 h, PK04 Diversity Set (AID 1180).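 Further: RPMI8826 multiple myeloma cell line at 5000 cells per well; test concentration not given here.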 Conditions: higher = more signal.
The target in test [10] is E3 ubiquitin-protein ligase XIAP (Homo sapiens) (UniProt P98170). Kind of test: XIAP binders, primary screen, biophysical, small-molecule microarray, fluorescence 635 nm (AID 1181).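 Further: score merges 667 nm emission and signal to noise over triplicate slides.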 The note with it: small-molecule microarray binding, higher = more signal.
Chain of E3 ubiquitin-protein ligase XIAP (Homo sapiens) (P98170 whole entry, looked up): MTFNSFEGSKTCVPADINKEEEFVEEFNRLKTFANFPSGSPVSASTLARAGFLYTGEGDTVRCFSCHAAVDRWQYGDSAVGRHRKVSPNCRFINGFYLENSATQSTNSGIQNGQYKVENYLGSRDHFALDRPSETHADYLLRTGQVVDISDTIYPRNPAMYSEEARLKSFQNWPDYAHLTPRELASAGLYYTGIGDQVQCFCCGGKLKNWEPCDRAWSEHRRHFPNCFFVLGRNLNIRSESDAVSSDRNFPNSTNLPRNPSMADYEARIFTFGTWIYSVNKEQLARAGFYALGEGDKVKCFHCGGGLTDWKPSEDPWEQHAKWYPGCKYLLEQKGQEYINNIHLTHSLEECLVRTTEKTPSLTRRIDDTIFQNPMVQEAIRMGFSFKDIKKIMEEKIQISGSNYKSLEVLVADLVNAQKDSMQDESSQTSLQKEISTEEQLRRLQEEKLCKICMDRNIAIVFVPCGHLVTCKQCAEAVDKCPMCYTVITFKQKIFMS

The source made the active and inactive calls. Unless noted, how the calls were made is not given here.

For the compound `CS(=O)(=O)CCOC(=O)C1=CC(c2ccc(CO)cc2)=CC(C2CC2)N(Cc2cc3c(cc2Br)OCO3)C=C1C(=O)OCCS(C)(=O)=O` (stereo not given), the z-score is -0.311 in test [1]; -4.92 (inactive) in [2]; -2.7 (inactive) in [3]; 0.613 (inactive) in [5]; 0.478 (inactive) in [6]; 0.537 (inactive) in [7]. Also, the z-score in test [8] is -0.75 (inactive); in [9] it was -2.19. The composite z-score was -0.735 (inactive) in [4] and 0.14 in test [10].

As to `C=CCNC(=O)[C@@H]1[C@H]2C(=O)O[C@H](c3ccccc3)[C@H](c3ccccc3)N2[C@H](c2ccc(OCCO)cc2)[C@@]12C(=O)Nc1ccccc12`, the z-score in test [1] was 0.61; in test [2], -1.67 (inactive); in test [3] it was -0.0761 (inactive); in [5], 3.15 (inactive); in test [6], -0.412 (inactive); in test [7] it was 1.34 (inactive). The z-score in test [8] is 0.548 (inactive); in [9], -0.0855. In addition, the composite z-score in test [4] is -2.04 (inactive); in test [10], 0.0192.

Consider `C=CCC(OC(C)=O)[C@@H]1[C@@H](N(Cc2cccc3ccccc23)C(=O)c2ccc(C)cc2)c2cc(OCCCO)ccc2N1C(=O)Cc1ccc(OC)cc1` (stereo not given in full), for which the z-score in [1] is 1.36; in test [2] it was -2.29 (inactive); in test [3] it was 0.641 (inactive); in [5], 0.0186 (inactive); in test [6] it was -1.25 (inactive); in test [7] it was 1.59 (inactive). For the same compound, the z-score in [8] was 1.98 (inactive); in test [9], -0.203. For the same compound, the composite z-score in test [4] was -1.6 (inactive); in test [10] it was -0.086.

On to `COC(=O)c1ccc(C(O)C2C=CC3C(=O)N(C)C(=O)C3N2NC(=O)OC(C)(C)C)o1` (stereo not given), for which the z-score is -0.784 in test [1]; 0.483 (inactive) in test [2]; -0.29 (inactive) in test [3]; 0.599 (inactive) in test [5]; 0.402 (inactive) in [6]; -0.685 (inactive) in [7]. Besides, the z-score is -0.757 (inactive) in test [8] and -0.212 in test [9]. Besides, the composite z-score in test [4] is -0.0658 (inactive); in test [10] it was 1.42.

Regarding `CCOc1cc(C(O)C2C=CC3C(=O)N(c4ccccc4)C(=O)C3N2Nc2ccc([N+](=O)[O-])cc2)ccc1O` (stereo not given), the z-score in test [1] is -0.506; in test [2], -0.571 (inactive); in test [3], -0.669 (inactive); in test [5], 0.878 (inactive); in test [6], -0.864 (inactive); in test [7], -0.763 (inactive). For the same compound, the values for the z-score in test [8] and in test [9] were -0.709 (inactive) and -0.901, respectively. The composite z-score in test [4] is 0.377 (inactive); in [10], -0.127.

Turning to `O=C(O)[C@H]1C[C@H]2C(=O)NCC(=O)N2[C@H]1c1ccc(O)cc1`, the z-score was 1.46 in test [1]; -1.25 (inactive) in test [2]; 0.866 (inactive) in test [3]; 0.0904 (inactive) in test [5]; -0.804 (inactive) in test [6]; 1.49 (inactive) in test [7]. Further, the z-score in test [8] is 1.51 (inactive); in test [9], 0.839. Also, the composite z-score is -0.592 (inactive) in test [4] and -0.211 in test [10].

With `C=C[C@@H](COC(C)=O)N(Cc1ccc([N+](=O)[O-])cc1)S(=O)(=O)c1ccc(Br)cc1`, the z-score in test [1] is 0.835; in test [2] it was -0.367 (inactive); in test [3] it was 0.417 (inactive); in [5], -0.801 (inactive); in test [6], 1.19 (inactive); in [7], 1.01 (inactive). For the same compound, the z-score in test [8] was 0.469 (inactive); in test [9], 1.49. In addition, the composite z-score is -1.01 (inactive) in test [4] and 0.0345 in [10].

Take `CC(=O)NCCCC[C@@H]1NC(=O)[C@@H]2C[C@H](C(=O)NCCCCN(C)C)[C@H](c3ccc(O)cc3)N2C1=O`: the z-score in test [1] is 0.801; in test [2], -0.397 (inactive); in test [3], 0.925 (inactive); in test [5], -0.201 (inactive); in test [6], 0.037 (inactive); in test [7] it was 1.23 (inactive). For the same compound, the z-score is 1.51 (inactive) in test [8] and 1.15 in [9]. Also, the composite z-score in [4] is -0.0536 (inactive); in test [10] it was -0.23.

Turning to `Cc1cc(C)cc(N2C(=O)CS(=O)(=O)C2c2cccc([N+](=O)[O-])c2)c1` (stereo not given), the z-score in test [1] is -0.0507; in [2], -0.658 (inactive); in [3], -0.208 (inactive); in test [5] it was -0.407 (inactive); in [6], -0.438 (inactive); in [7] it was 0.899 (inactive). The results for the z-score in [8] and in [9] were 1.04 (inactive) and -0.194, respectively. For the same compound, the composite z-score in [4] was -2.1 (inactive); in test [10], -0.22.

For `CC(C)CNC(=O)[C@@H]1c2ccccc2C(=O)N(Cc2cc(C(F)(F)F)cc(C(F)(F)F)c2)[C@H]1c1ccc(CO)cc1`, the z-score in test [1] is -1.16; in test [2] it was 0.578 (inactive); in test [3], 0.889 (inactive); in test [5] it was -0.171 (inactive); in [6] it was 0.927 (inactive); in test [7] it was 0.898 (inactive). The figures for the z-score in test [8] and in test [9] were 0.343 (inactive) and 1.29, respectively. In addition, the composite z-score in [4] was -0.697 (inactive); in [10], -0.198.

`COCCOC(=O)N1C(=O)[C@@]2(c3cc(C#CCNC(N)=O)ccc31)[C@H](c1ccc(O)cc1)N1[C@H](c3ccccc3)[C@H](c3ccccc3)OC(=O)[C@H]1[C@@H]2C(=O)Nc1nc2ccccc2s1`: the z-score was 1.51 in [1]; -2.16 (inactive) in test [2]; 1.38 (inactive) in test [3]; 3.22 (inactive) in [5]; -2.47 (inactive) in test [6]; 2.74 (inactive) in [7]. Also, the z-score in test [8] is 2.74 (inactive); in test [9] it was 0.803. In addition, the figures for the composite z-score in test [4] and in test [10] were -1.96 (inactive) and -0.115, respectively.

Regarding `Cc1ccc(S[C@]2(C(=O)NCCN3CCOCC3)CC(=O)N(Cc3cc(C(F)(F)F)cc(C(F)(F)F)c3)[C@@H]2c2ccc(CO)cc2I)cc1`, the z-score is 1.21 in test [1]; -5.83 (inactive) in test [2]; -2.06 (inactive) in test [3]; -0.407 (inactive) in test [5]; -2.09 (inactive) in [6]; 0.106 (inactive) in test [7]. Also, the z-score in test [8] is 1.09 (inactive); in [9], -2.33. Besides, the results for the composite z-score in test [4] and in test [10] were -0.483 (inactive) and -0.419, respectively.
